The values that follow come from article doi:10.1101/2024.03.05.583629.

The target in the first experiment is pT7_6His-AlfaTag-HOXD13 (human, UniProt P35453 263-343). Nature of the experiment: PADIT-seq. The following applies: dsDNA, one strand shown.
Sequence of pT7_6His-AlfaTag-HOXD13 (P35453 263-343): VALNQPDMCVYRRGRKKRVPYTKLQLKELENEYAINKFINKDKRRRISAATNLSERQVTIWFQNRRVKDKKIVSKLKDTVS
Sequence “CTCGAGGATATCAAGATCTGGCCTCGGCAGCGTAAAAGGAACCTCTAGCTAGCCGACTCACTATAGGGATAATCGCCCTGAGCAAAGACC” yielded a binding signal of 0.403 ± 0.0993 log2FC.
Sequence “CTCGAGGATATCAAGATCTGGCCTCGGCTTTTTAGTTGGAACCTCTAGCTAGCCGACTCACTATAGGGATAATCGCCCTGAGCAAAGACC” returned a binding signal of 0.658 ± 0.103 log2FC.
In turn, “CTCGAGGATATCAAGATCTGGCCTCGGCCCTGTAAAAGGAACCTCTAGCTAGCCGACTCACTATAGGGATAATCGCCCTGAGCAAAGACC” gave a binding signal of 2.46 ± 0.085 log2FC.
As to “CTCGAGGATATCAAGATCTGGCCTCGGCATCCCACGCGGAACCTCTAGCTAGCCGACTCACTATAGGGATAATCGCCCTGAGCAAAGACC”, the binding signal is -0.991 ± 0.113 log2FC.
On to “CTCGAGGATATCAAGATCTGGCCTCGGCGCGTGGATAGGAACCTCTAGCTAGCCGACTCACTATAGGGATAATCGCCCTGAGCAAAGACC”, for which the binding signal was -0.997 ± 0.122 log2FC.
The sequence “CTCGAGGATATCAAGATCTGGCCTCGGCCTTTTAGAGGGAACCTCTAGCTAGCCGACTCACTATAGGGATAATCGCCCTGAGCAAAGACC” had a binding signal of 1.1 ± 0.092 log2FC.
Still for that read-out and setting: to “CTCGAGGATATCAAGATCTGGCCTCGGCCGCGACCGCGGAACCTCTAGCTAGCCGACTCACTATAGGGATAATCGCCCTGAGCAAAGACC” belongs -0.85 ± 0.123 log2FC; to “CTCGAGGATATCAAGATCTGGCCTCGGCATTTTATACGGAACCTCTAGCTAGCCGACTCACTATAGGGATAATCGCCCTGAGCAAAGACC”, 2.61 ± 0.0763 log2FC; to “CTCGAGGATATCAAGATCTGGCCTCGGCCCTTTAAAAGGAACCTCTAGCTAGCCGACTCACTATAGGGATAATCGCCCTGAGCAAAGACC”, 2.14 ± 0.0827 log2FC.
Consider “CTCGAGGATATCAAGATCTGGCCTCGGCGCGCAGGCGGGAACCTCTAGCTAGCCGACTCACTATAGGGATAATCGCCCTGAGCAAAGACC”, for which the binding signal is -1.07 ± 0.126 log2FC.
The same measure, in the same setting: to “CTCGAGGATATCAAGATCTGGCCTCGGCGAGTGGGCGGGAACCTCTAGCTAGCCGACTCACTATAGGGATAATCGCCCTGAGCAAAGACC” belongs -0.602 ± 0.0984 log2FC; to “CTCGAGGATATCAAGATCTGGCCTCGGCTCCCCACGCGGAACCTCTAGCTAGCCGACTCACTATAGGGATAATCGCCCTGAGCAAAGACC”, -0.217 ± 0.124 log2FC.

In a further experiment the target is pT7_6His-AlfaTag-ZIF268 (human, UniProt P18146 335-423). In words: PADIT-seq. The following applies: dsDNA, one strand shown.
“CTCGAGGATATCAAGATCTGGCCTCGGCGCATGGGCGGGAACCTCTAGCTAGCCGACTCACTATAGGGATAATCGCCCTGAGCAAAGACC” registered a binding signal of 0.51 ± 0.0916 log2FC.
The same measure, in the same setting: for “CTCGAGGATATCAAGATCTGGCCTCGGCAAATGGGCGGGAACCTCTAGCTAGCCGACTCACTATAGGGATAATCGCCCTGAGCAAAGACC” the value was 0.157 ± 0.0868 log2FC.
The same measure, in the same setting: for “CTCGAGGATATCAAGATCTGGCCTCGGCTGTTGGGCGGGAACCTCTAGCTAGCCGACTCACTATAGGGATAATCGCCCTGAGCAAAGACC” the value was 0.111 ± 0.0773 log2FC.
Same read-out and setting: to “CTCGAGGATATCAAGATCTGGCCTCGGCACGCTAAAAGGAACCTCTAGCTAGCCGACTCACTATAGGGATAATCGCCCTGAGCAAAGACC” belongs 0.0119 ± 0.0913 log2FC; to “CTCGAGGATATCAAGATCTGGCCTCGGCATTTTAATCGGAACCTCTAGCTAGCCGACTCACTATAGGGATAATCGCCCTGAGCAAAGACC”, 0.0175 ± 0.09 log2FC.
The sequence “CTCGAGGATATCAAGATCTGGCCTCGGCGCGTGGTATGGAACCTCTAGCTAGCCGACTCACTATAGGGATAATCGCCCTGAGCAAAGACC” came in with a binding signal of 0.45 ± 0.0837 log2FC.
On the same count and under the same terms, to “CTCGAGGATATCAAGATCTGGCCTCGGCGTTTTATTGGGAACCTCTAGCTAGCCGACTCACTATAGGGATAATCGCCCTGAGCAAAGACC” belongs 0.0618 ± 0.0949 log2FC.
The sequence “CTCGAGGATATCAAGATCTGGCCTCGGCGCGTGGAATGGAACCTCTAGCTAGCCGACTCACTATAGGGATAATCGCCCTGAGCAAAGACC” gave a binding signal of 0.0778 ± 0.106 log2FC.
Sequence “CTCGAGGATATCAAGATCTGGCCTCGGCCGCCCACTTGGAACCTCTAGCTAGCCGACTCACTATAGGGATAATCGCCCTGAGCAAAGACC” yielded a binding signal of 0.543 ± 0.104 log2FC.
Still for that read-out and setting: for “CTCGAGGATATCAAGATCTGGCCTCGGCCGCCACCGCGGAACCTCTAGCTAGCCGACTCACTATAGGGATAATCGCCCTGAGCAAAGACC” the value was 0.142 ± 0.0977 log2FC; for “CTCGAGGATATCAAGATCTGGCCTCGGCCTTTTAAGGGGAACCTCTAGCTAGCCGACTCACTATAGGGATAATCGCCCTGAGCAAAGACC”, 0.073 ± 0.082 log2FC; for “CTCGAGGATATCAAGATCTGGCCTCGGCCAGATAAAAGGAACCTCTAGCTAGCCGACTCACTATAGGGATAATCGCCCTGAGCAAAGACC”, 0.0449 ± 0.11 log2FC.
The same measure, in the same setting: for “CTCGAGGATATCAAGATCTGGCCTCGGCAAATTAAAAGGAACCTCTAGCTAGCCGACTCACTATAGGGATAATCGCCCTGAGCAAAGACC” the value was 0.0496 ± 0.0856 log2FC.
Still for that read-out and setting: to “CTCGAGGATATCAAGATCTGGCCTCGGCATTTTACAGGGAACCTCTAGCTAGCCGACTCACTATAGGGATAATCGCCCTGAGCAAAGACC” belongs 0.116 ± 0.0849 log2FC; to “CTCGAGGATATCAAGATCTGGCCTCGGCGGGATAAAAGGAACCTCTAGCTAGCCGACTCACTATAGGGATAATCGCCCTGAGCAAAGACC”, 0.0461 ± 0.0742 log2FC; to “CTCGAGGATATCAAGATCTGGCCTCGGCCGCTTGCGCGGAACCTCTAGCTAGCCGACTCACTATAGGGATAATCGCCCTGAGCAAAGACC”, 0.0632 ± 0.103 log2FC.
On to “CTCGAGGATATCAAGATCTGGCCTCGGCCTTTTATGCGGAACCTCTAGCTAGCCGACTCACTATAGGGATAATCGCCCTGAGCAAAGACC”, for which the binding signal stood at 0.00428 ± 0.0795 log2FC.
Same read-out and setting: for “CTCGAGGATATCAAGATCTGGCCTCGGCGCGTGGGGTGGAACCTCTAGCTAGCCGACTCACTATAGGGATAATCGCCCTGAGCAAAGACC” the value was 1.28 ± 0.111 log2FC.
The same measure, in the same setting: to “CTCGAGGATATCAAGATCTGGCCTCGGCTTGTGGGCGGGAACCTCTAGCTAGCCGACTCACTATAGGGATAATCGCCCTGAGCAAAGACC” belongs 2.19 ± 0.0788 log2FC.
Still for that read-out and setting: for “CTCGAGGATATCAAGATCTGGCCTCGGCGACCCACGCGGAACCTCTAGCTAGCCGACTCACTATAGGGATAATCGCCCTGAGCAAAGACC” the value was 0.214 ± 0.0833 log2FC; for “CTCGAGGATATCAAGATCTGGCCTCGGCTAATGGGCGGGAACCTCTAGCTAGCCGACTCACTATAGGGATAATCGCCCTGAGCAAAGACC”, 0.0526 ± 0.0899 log2FC; for “CTCGAGGATATCAAGATCTGGCCTCGGCATCCTAAAAGGAACCTCTAGCTAGCCGACTCACTATAGGGATAATCGCCCTGAGCAAAGACC”, 0.0323 ± 0.0965 log2FC.
The sequence “CTCGAGGATATCAAGATCTGGCCTCGGCGTCATAAAAGGAACCTCTAGCTAGCCGACTCACTATAGGGATAATCGCCCTGAGCAAAGACC” had a binding signal of 0.00486 ± 0.0824 log2FC.
Same read-out and setting: to “CTCGAGGATATCAAGATCTGGCCTCGGCCTTTTACGCGGAACCTCTAGCTAGCCGACTCACTATAGGGATAATCGCCCTGAGCAAAGACC” belongs 0.0363 ± 0.0782 log2FC; to “CTCGAGGATATCAAGATCTGGCCTCGGCGTTTTAACAGGAACCTCTAGCTAGCCGACTCACTATAGGGATAATCGCCCTGAGCAAAGACC”, 0.0535 ± 0.0797 log2FC; to “CTCGAGGATATCAAGATCTGGCCTCGGCTTTTTAGAGGGAACCTCTAGCTAGCCGACTCACTATAGGGATAATCGCCCTGAGCAAAGACC”, 0.141 ± 0.108 log2FC.
Same read-out and setting: to “CTCGAGGATATCAAGATCTGGCCTCGGCAGCGTAAAAGGAACCTCTAGCTAGCCGACTCACTATAGGGATAATCGCCCTGAGCAAAGACC” belongs 0.0644 ± 0.094 log2FC; to “CTCGAGGATATCAAGATCTGGCCTCGGCTTTTTAGTTGGAACCTCTAGCTAGCCGACTCACTATAGGGATAATCGCCCTGAGCAAAGACC”, 0.189 ± 0.0984 log2FC.
The same measure, in the same setting: to “CTCGAGGATATCAAGATCTGGCCTCGGCCCTGTAAAAGGAACCTCTAGCTAGCCGACTCACTATAGGGATAATCGCCCTGAGCAAAGACC” belongs 0.046 ± 0.0931 log2FC; to “CTCGAGGATATCAAGATCTGGCCTCGGCATCCCACGCGGAACCTCTAGCTAGCCGACTCACTATAGGGATAATCGCCCTGAGCAAAGACC”, 0.41 ± 0.087 log2FC.
In turn, “CTCGAGGATATCAAGATCTGGCCTCGGCGCGTGGATAGGAACCTCTAGCTAGCCGACTCACTATAGGGATAATCGCCCTGAGCAAAGACC” yielded a binding signal of 0.0372 ± 0.0987 log2FC.
The same measure, in the same setting: for “CTCGAGGATATCAAGATCTGGCCTCGGCCTTTTAGAGGGAACCTCTAGCTAGCCGACTCACTATAGGGATAATCGCCCTGAGCAAAGACC” the value was 0.0179 ± 0.0928 log2FC; for “CTCGAGGATATCAAGATCTGGCCTCGGCCGCGACCGCGGAACCTCTAGCTAGCCGACTCACTATAGGGATAATCGCCCTGAGCAAAGACC”, 0.0618 ± 0.097 log2FC.
Same read-out and setting: for “CTCGAGGATATCAAGATCTGGCCTCGGCATTTTATACGGAACCTCTAGCTAGCCGACTCACTATAGGGATAATCGCCCTGAGCAAAGACC” the value was 0.0469 ± 0.0817 log2FC.
Sequence “CTCGAGGATATCAAGATCTGGCCTCGGCCCTTTAAAAGGAACCTCTAGCTAGCCGACTCACTATAGGGATAATCGCCCTGAGCAAAGACC” gave a binding signal of 0.0924 ± 0.0888 log2FC.
Regarding “CTCGAGGATATCAAGATCTGGCCTCGGCGCGCAGGCGGGAACCTCTAGCTAGCCGACTCACTATAGGGATAATCGCCCTGAGCAAAGACC”, the binding signal is 0.339 ± 0.0965 log2FC.
In the case of “CTCGAGGATATCAAGATCTGGCCTCGGCGAGTGGGCGGGAACCTCTAGCTAGCCGACTCACTATAGGGATAATCGCCCTGAGCAAAGACC”, the binding signal was determined as 2.79 ± 0.0771 log2FC.
“CTCGAGGATATCAAGATCTGGCCTCGGCTCCCCACGCGGAACCTCTAGCTAGCCGACTCACTATAGGGATAATCGCCCTGAGCAAAGACC” came in with a binding signal of 0.208 ± 0.106 log2FC.
